From PubChem
Vaccinia mCherry – qHTS for Stage-Specific Inhibitors of Vaccinia Orthopoxvirus: mCherry Reporter Primary qHTS. AID 720579, 2013. Vaccinia virus mCherry reporter infection, fluorescence. Potency, µM (series often up to 36.5 µM), inactives show top-dose activity change, negative = inhibition, actives largely listed as inhibitors. actives 0.63% (n = 310,000); calls by dose curve; tested in A549 cells; further: potency means the concentration at half of the fitted maximal effect; nearly all actives have a fitted effect of over 35% in size
FMDV inh – High Throughput Screening for Foot and Mouth Disease Virus Antivirals | Potency, µM (doses to about 57.9 µM), for the others: at the top dose activity change, negative = inhibition, most hits filed as inhibitors | FMDV antiviral cell-based qHTS | actives 1.2% (n = 410,000) | AID 1159524, 2015; calls by dose curve; tested in HEK293T cells; further: read-out not given here; potency means the concentration at half of the fitted maximal effect; nearly all actives have a fitted effect of over 45% in size
LASV entry inh – qHTS for Inhibitors of binding or entry into cells for Lassa Virus | Lassa virus pseudotype entry inhibition, cell reporter | Potency, µM (doses to about 37.9 µM), for the others: top-dose activity change, negative = inhibition, actives largely listed as inhibitors | actives 1.2% (n = 300,000) | AID 540256, 2011; calls by dose curve; tested in HEK293 cells; further: potency means the concentration at half of the fitted maximal effect; nearly all actives have a fitted effect of over 50% in size
VACV Venus inh – qHTS for Stage-Specific Inhibitors of Vaccinia Orthopoxvirus: Venus Reporter Primary qHTS. AID 720580, 2013. actives 0.46% (n = 330,000). Potency, µM (doses to about 36.5 µM), without a hit: at the top dose activity change, negative = inhibition, actives largely listed as inhibitors. Vaccinia virus Venus reporter expression, fluorescence; calls by dose curve; tested in A549 cells; further: potency means the concentration at half of the fitted maximal effect; nearly all actives have a fitted effect of over 30% in size
HCMV antiviral – qHTS Assay for inhibitors of the human cytomegalovirus (HCMV) | actives 4.5% (n = 410,000) | activity change, negative = inhibition, % at 57.5 µM | AID 1259415, 2018 | HFF cells, HCMV-luciferase reporter, 72 h; stronger effect = lower value; in the data active means activity change below about -60%; inconclusive means no clear call, values can overlap the other calls; inactive means above about -39%
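After 16 h attachment at 37C, HFF cells received test compound and HCMV-luciferase (1 PFU/cell); reporter luminescence read 72 h later, data normalized against buffer-only and known inhibitor Salinomycin.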
MARV entry inh – qHTS for inhibitors of binding or entry into cells for Marburg Virus; Marburg virus pseudotyped entry inhibition, cell reporter; Potency, µM (top dose mostly 37.8 µM), inactives show at the top dose activity change, negative = inhibition, hits mostly inhibitors; actives 1.8% (n = 300,000); calls by dose curve; tested in HEK293 cells; further: potency means the concentration at half of the fitted maximal effect
* marks the source's active call; other numbers are inactive results; [ ] = dose if it differs, or a comment. A selection: hits, their analogues and other compounds. The true share with any hit is near 6.5%. On the % scale 0 is the no-effect control and ±100 the full control effect.

`CSC1=NC(C(Cl)(Cl)Cl)N=C(c2ccc(C)cc2)N1` (stereo not given) gave Vaccinia mCherry -26%, FMDV inh -22%, LASV entry inh -29%, VACV Venus inh inconclusive, HCMV antiviral -71* and MARV entry inh -20%[46.1 µM].
For Cc1ccccc1NC(=O)c1ccc(F)c(S(=O)(=O)N2CCc3ccccc3C2)c1 the results were Vaccinia mCherry -12%, FMDV inh -25%, LASV entry inh inconclusive, VACV Venus inh -15% and HCMV antiviral 10.
`COc1ccc(Nc2ncnc3onc(C)c23)cc1Cl` gave Vaccinia mCherry 7%, FMDV inh -6%, LASV entry inh 9%[46.1 µM], VACV Venus inh 4% and HCMV antiviral -7.
Screening Cc1ccc(C(=O)N2CCn3c(nnc3C(=O)NCC3CC3)C2)cc1F returned HCMV antiviral -9.
For CCc1ccc2oc(-c3cc(N=Cc4cccc(OC)c4O)ccc3O)nc2c1 the results were Vaccinia mCherry -19%, FMDV inh -43%, LASV entry inh 6.5µM*, VACV Venus inh -21% and MARV entry inh inconclusive.
`Cc1nc2cnc(N3CCN(C)CC3)nc2n(Cc2ccc(F)cc2)c1=O` gave FMDV inh 4%.
Screening CC1(Cc2ccc3ccccc3n2)C(=O)Nc2ccc(OC(F)(F)F)cc21 (stereo not given) returned Vaccinia mCherry 28%, FMDV inh -21%, VACV Venus inh -18% and HCMV antiviral -98*.
`COC(=O)C(c1ccccc1)(c1cn(-c2ccccc2)c2ccccc12)C(Nc1ccccc1)c1ccccc1` (stereo not given) gave HCMV antiviral -29.
For CC(C)c1ccc(NC(=O)CCNS(=O)(=O)c2cc(Br)cnc2N)cc1 the results were FMDV inh 0% and HCMV antiviral -24.
Nc1ccc(N2CCN(CCCCN3C(=O)C4CCCN4C3=O)CC2)cc1 (stereo not given) was read as Vaccinia mCherry inactive, FMDV inh -20%, LASV entry inh 14%, VACV Venus inh -11%, HCMV antiviral -11 and MARV entry inh 3.2µM*.
For Cc1cccc(Nc2nc(N)nc(CSc3nccc(C)n3)n2)c1 the results were Vaccinia mCherry -20%, FMDV inh -9%, LASV entry inh 0%, VACV Venus inh -17%, HCMV antiviral 33 and MARV entry inh inconclusive.
Screening COc1ccc(C2=C(C)C(=O)N(Cc3ccc(C(=O)Nc4ccc(F)cc4C)cc3)S2(=O)=O)cc1 returned Vaccinia mCherry -12%, FMDV inh -23%, LASV entry inh inconclusive, VACV Venus inh -16% and HCMV antiviral -63*.
Screening CSc1nc(N)nc(SCC(=O)Nc2cccc(F)c2)c1C#N returned Vaccinia mCherry inconclusive, FMDV inh inconclusive, LASV entry inh inconclusive, VACV Venus inh inconclusive, HCMV antiviral -65* and MARV entry inh inconclusive.
`CC(=O)Nc1ccc(S(=O)(=O)NCCc2csc3nc(-c4ccc(Cl)cc4)nn23)cc1` gave Vaccinia mCherry -3%, FMDV inh inconclusive, LASV entry inh -26%[46.1 µM], VACV Venus inh -24% and HCMV antiviral 6.
`CCCCC(=O)NCCc1c(Cc2ccccc2)[nH]c2ccccc12` gave Vaccinia mCherry inactive, FMDV inh -3% and VACV Venus inh -9%.
Cc1ccc(C)c(S(=O)(=O)c2cn(Cc3ccccc3)c3cc(N4CCCC4)c(F)cc3c2=O)c1 was read as Vaccinia mCherry -17%, FMDV inh 23%, LASV entry inh -2%[46.1 µM], VACV Venus inh -25% and HCMV antiviral 19.
For CCCC1=Nc2cc(C(=O)NCCOC)ccc2Sc2ccccc21 the results were Vaccinia mCherry inconclusive, FMDV inh -13%, LASV entry inh inconclusive, VACV Venus inh -27%, HCMV antiviral -97* and MARV entry inh inconclusive.
